HCMV inh: blocks human cytomegalovirus replication | HFF cells, HCMV-luciferase reporter, 72 h; stronger effect = lower value | activity change, negative = inhibition, % at 57.5 µM | 4.5% of 410,000 active | AID 1259415; in the data active means activity change below about -60%; inconclusive means no clear call, values can overlap the other calls; inactive means above about -39%
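HFF cells seeded 16 h at 37C, treated with compounds, infected with luciferase-reporter HCMV at MOI 1 PFU/cell; luciferase read at 72 h post infection, normalized to buffer-only and Salinomycin controls.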
Vaccinia mCherry: vaccinia inhibition (mCherry reporter); Potency, µM (titrated, usually from 36.5 µM), for the others: top-dose activity change, negative = inhibition, actives largely listed as inhibitors; AID 720579; 0.63% of 310,000 active; Vaccinia virus mCherry reporter infection, fluorescence; calls by dose curve; tested in A549 cells; further: potency means the concentration at half of the fitted maximal effect; nearly all actives have a fitted effect of over 35% in size
Marburg entry inh: blocks Marburg virus binding to or entry into cells; Marburg virus pseudotyped entry inhibition, cell reporter; Potency, µM (doses to about 37.8 µM), for inactives: top-dose activity change, negative = inhibition, actives largely listed as inhibitors; 1.8% of 300,000 active; calls by dose curve; tested in HEK293 cells; further: potency means the concentration at half of the fitted maximal effect
FMDV antiviral: antivirals against foot and mouth disease virus | FMDV antiviral cell-based qHTS | Potency, µM (titrated, usually from 57.9 µM), without a hit: at the top dose activity change, negative = inhibition, usual class: inhibitors | 1.2% of 410,000 active | AID 1159524; calls by dose curve; tested in HEK293T cells; further: read-out not given here; potency means the concentration at half of the fitted maximal effect; nearly all actives have a fitted effect of over 45% in size
VACV Venus inh: inhibitors of vaccinia virus (Venus reporter). Vaccinia virus Venus reporter expression, fluorescence. Potency, µM (doses to about 36.5 µM), for inactives: top-dose activity change, negative = inhibition, hits mostly inhibitors. 0.46% of 330,000 active; calls by dose curve; tested in A549 cells; further: potency means the concentration at half of the fitted maximal effect; nearly all actives have a fitted effect of over 30% in size
Lassa entry inh: inhibitors of Lassa virus binding or cell entry; Lassa virus pseudotype entry inhibition, cell reporter; Potency, µM (top dose mostly 37.9 µM), inactives show top-dose activity change, negative = inhibition, most hits filed as inhibitors; 1.2% of 300,000 active; AID 540256; calls by dose curve; tested in HEK293 cells; further: potency means the concentration at half of the fitted maximal effect; nearly all actives have a fitted effect of over 50% in size
* = called active by the depositor; i = inactive; ? = inconclusive; . = no result given; [ ] = another dose, or the depositor's remark. Sampled rows, rich in hits. Any-hit rate of the full collection: about 6.5%. On the % scale 0 is the no-effect control and ±100 the full control effect.

SMILES | HCMV inh | Vaccinia mCherry | Marburg entry inh | FMDV antiviral | VACV Venus inh | Lassa entry inh
CC1C(=O)N(Cc2cn(CC3CCCCC3)nn2)CCS(=O)(=O)N1Cc1ccc(-c2ccc(Cl)cc2)cc1 (configuration not stated) | . | ? | . | ? | 11µM* | .
COc1cc(CNc2ccc(O)cc2)cc(Br)c1OCc1ccccc1F | . | -2% | ? | ? | -1% | ?
CCCn1c2ccccc2c2nnc(SC(CC)C(=O)Nc3cc(C)on3)nc21 (configuration not stated) | -3 | . | 13µM* | -22% | ? | ?
COC(=O)c1ccccc1NC(=O)c1sc(N)nc1C | -101* | . | -4% | -8% | 0% | -6%
CCc1cccc(C)c1NC(=S)NCCc1c(C)[nH]c2ccc(C)cc12 | -72* | 18µM* | ? | 18% | ? | ?
Nc1ncnc2c1[nH]c(=S)n2C1OC(CO)C(O)C1O (configuration not stated) | . | 34% | . | . | 7% | .
Cn1c(=O)n(CCOc2ccccc2Cl)c2ccccc21 | 9 | . | ? | 32% | -22% | 1%
Cc1ccc(C(=O)Nc2cccc(-c3nc(CNC(=O)C4CCCCC4)c(C)o3)c2)s1 | . | ? | . | 30% | ? | .
FC(F)Sc1ccc(NC(=S)NC(c2ccccc2)c2ccccc2)cc1 | -98* | . | 18µM* | ? | . | ?
CCCCN(C)CC(O)Cn1cc(/C=C/C(=O)c2ccc(C)cc2)c2ccccc21 (configuration not stated) | -98* | ? | ? | ? | ? | ?
COc1cccc(C(=O)Nc2ccc(NC(=O)C(C)(C)C)cn2)c1 | 7 | -5% | 13µM* | -69% | -4% | 7.1µM*
Cc1ccc(C)c(N2CCN(C(=O)c3cc4ccccc4oc3=O)CC2)c1 | -62* | -15% | . | 0% | -21% | .
O=C1N=C(N2CCC(Cc3ccccc3)CC2)S/C1=C/c1cn[nH]c1-c1ccccc1 | -17 | . | 10µM* | ? | . | ?
O=C(NCCCNc1ccc([N+](=O)[O-])cc1)C(F)(F)F | 32 | -16% | ? | -10% | -9% | 1%
CCN1C(=O)c2ccccc2Sc2ccc(NC(=O)Nc3cc(C)cc(C)c3)cc21 | -99* | ? | 5%[46.1 µM] | ? | ? | 0%[46.1 µM]
O=C1CCCCCN1Cc1nnc(SCc2nc3ccccc3s2)n1-c1ccccn1 | -107* | . | 23% | 94% | . | -8%
Cc1ccc2nc(CSc3nnc(-c4ccco4)o3)cc(=O)n2c1 | -21 | . | -9% | -9% | . | 6%
CCOC(=O)c1c(CN(C)C)n(-c2ccccc2)c2cc(Br)c(OC)cc12 | -30 | 0% | 10µM* | -19% | ? | ?
CCCCCCCOc1ccc(CC(=O)NO)cc1 | . | -22% | . | . | -19% | .
COc1cccc(/C=N/NC(=O)CSCC(=O)Nc2ccccc2)c1O | -93* | . | 21µM* | 15% | . | ?
O=C(NCCc1ccncc1)[C@@H]1[C@@H](CO)[C@@H]2Cn3c(cccc3=O)[C@H]1N2Cc1ccccc1F | 24 | . | . | . | . | .
Cc1cc(C(=O)Nc2c(C)nn(Cc3ccccc3Cl)c2C)no1 | -7 | . | 1% | -2% | . | -7%
CCOC(=O)C1=C(CC)Nc2ccccc2N=C1NC(=O)CCNC(C)=O | -36 | -3% | 3% | 0% | -10% | 2.8µM*
CC(=Nc1ccccc1)C1=C(O)C(Cc2cccc(F)c2)NC1=O (configuration not stated) | -72* | -12% | . | 0% | ? | .
Cc1ccccc1CNC(=O)C(=O)NCC(c1ccco1)S(=O)(=O)c1ccc(F)cc1 (configuration not stated) | -19 | -14% | . | -29% | -12% | ?
SMILES | HCMV inh | Vaccinia mCherry | Marburg entry inh | FMDV antiviral | VACV Venus inh | Lassa entry inh
Cc1cccc(N(Cc2cc3ccccc3[nH]c2=O)S(=O)(=O)c2ccccc2)c1 | ? | i | 20% | ? | -17% | 0%
Nc1ccn(C2OC(CCl)C(O)C2O)c(=O)n1 (configuration not stated) | -61* | ? | . | -9% | ? | .
CCCCOP(=O)(c1ccc(N(C)C)cc1)C(O)c1c(Cl)cccc1Cl (configuration not stated) | -76* | -19% | 2% | 71% | -11% | -3%
CCn1c(=O)cc(OCC(=O)Nc2ccc(C)cn2)c2ccccc21 | -61* | . | 27% | 54% | . | -9%
CCOC(=O)N1CCC2(CC1)OC(=O)C(C)=C2C(=O)NCc1cccc(F)c1 | 0 | -5% | . | -13% | -4% | 8%[46.1 µM]
O=C(NCCc1ccccc1Cl)c1ccc(Cn2c(=O)c3cccn3c3cccnc32)cc1 | -84* | ? | . | -10% | ? | -19%[46.1 µM]
O=c1nc(N/N=C/C=C/c2ccccc2)cn[nH]1 | 15 | i | -9%[46.1 µM] | ? | -6% | 2.2µM*
O=C(Nc1cccc(S(=O)(=O)C(F)F)c1)c1ccc(S(=O)(=O)N2CCCCC2)cc1 | ? | ? | ? | 28µM* | ? | ?
COc1cc2[nH]c(=O)n(CCCCCC(=O)N3CC=C(c4ccccc4)CC3)c(=O)c2cc1OC | -30 | -18% | 8.9µM* | ? | ? | ?
O=C(NCc1ccco1)/C(=C/c1cccc(C(F)(F)F)c1)c1nc2ccccc2[nH]1 | -100* | -23% | ? | 0% | -11% | ?
O=C(NCc1ccco1)c1ccccc1NS(=O)(=O)c1ccc(Cl)s1 | -26 | -19% | -20%[46.1 µM] | -24% | -10% | -18%
CC1=CC[C@@H](COc2ccccc2)O[C@@]2(C1)C(=O)N(Cc1ccccc1C(F)(F)F)c1cccc(Br)c12 | . | . | -7%[14.2 µM] | . | . | .
COc1ccccc1C1CN(Cc2c(C)nc3sccn23)Cc2ccccc2O1 (configuration not stated) | . | -12% | . | 7% | 1% | .
CCC(=O)NC(c1ccco1)c1cc(Cl)c2ccccc2c1O (configuration not stated) | ? | . | . | -12% | . | .
CC(NC(=S)NC1CCCCC1)c1ccc(C(C)(C)C)cc1 (configuration not stated) | -97* | -18% | ? | 0% | ? | ?
COc1ccc(C2/C(=C(/O)c3ccc(F)cc3)C(=O)C(=O)N2CCCN(C)C)cc1 (configuration not stated) | -83* | -3% | 6%[46.1 µM] | -7% | -3% | 22%
COc1ccc(CCNCc2ccc3c(c2)n(C)c(=O)n3C)cc1OC | -3 | 4% | -11%[46.1 µM] | 0% | 9% | -11%[46.1 µM]
COc1cccc(-c2cc3nc(-c4ccccc4)cc(N4CCN(C(=O)c5ccoc5)CC4)n3n2)c1 | -104* | ? | . | 32µM* | ? | .
CC#C[C@H](C)[C@@H](OCOC)[C@H](C[C@H](C)Cc1cc(Br)cc(OCc2ccccc2)c1OC)OC | . | . | -10%[14.2 µM] | . | . | .
O=[N+]([O-])c1ccc(N2CCN(S(=O)(=O)c3ccc(Cl)cc3)CC2)cc1NCc1cccnc1 | -29 | -10% | 4% | -4% | -3% | 0%
C=Cc1ccc(N=Cc2ccc(N(C)C)cc2)cc1 | . | 19% | . | . | -10% | .

Compound activity deposited in PubChem by National Center for Advancing Translational Sciences (NCATS).
